Source: PubChem BioAssay (EPA / NIEHS)
Several values for one entry are separate records, joined by “and”; a condition that tells them apart may be missing. Equal entries are not always repeated. Some structures have more than one record in an assay (separate samples or runs), and their calls can disagree. Activity calls are given as the source filed them. The calls were made as follows: active = hit-call score of the fitted dose curve at least 0.9, where 1 is the maximum; inactive = score below 0.9.

Assays:
[1] = read-out: Low-density lipoprotein receptor (LDLR), LDLR (gene 3949); experiment: BSK_CASM3C_LDLR: BioMAP Diversity Plus: CASM3C Assay for Low-density lipoprotein receptor (LDLR) Biomarker Activity (AID 2283045); settings: primary human coronary artery smooth muscle cells; actives raise or lower the signal;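 also: LDLR protein level on the cell surface quantified by ELISA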
[2] = read-out: Monocyte Chemoattractant Protein-1 (MCP1), CCL2 (gene 6347); experiment: BSK_CASM3C_MCP1: BioMAP Diversity Plus: CASM3C Assay for Monocyte Chemoattractant Protein-1 (MCP1) Biomarker Activity (AID 2283046); settings: primary human coronary artery smooth muscle cells; actives raise or lower the signal
[3] = BSK_CASM3C_Proliferation: Cell Proliferation Assessment in the BioMAP Diversity Plus: CASM3C Assay (AID 2283047); settings: primary human coronary artery smooth muscle cells;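 also: sulforhodamine B total protein stain as relative cell number at 560 nm; sub-confluent cells exposed 48 h before staining; fitted both ways against DMSO so gain or loss of cell number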
[4] = read-out: Monokine induced gamma interferon (MIG), CXCL9 (gene 4283); experiment: BSK_CASM3C_MIG: BioMAP Diversity Plus: CASM3C Assay for Monokine induced gamma interferon (MIG) Biomarker Activity (AID 2283048); settings: primary human coronary artery smooth muscle cells; actives raise or lower the signal;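 also: MIG protein level measured by ELISA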
[5] = read-out: serum amyloid A (SAA), SAA1 (gene 6288); experiment: BSK_CASM3C_SAA: BioMAP Diversity Plus: CASM3C Assay for serum amyloid A (SAA) Biomarker Activity (AID 2283049); settings: primary human coronary artery smooth muscle cells; actives raise or lower the signal
[6] = BSK_CASM3C_SRB: Viability Assessment in the BioMAP Diversity Plus: CASM3C Assay (AID 2283050); settings: primary human coronary artery smooth muscle cells;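 also: cells exposed to compound for 24 h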
[7] = read-out: Thrombomodulin, THBD (gene 7056); experiment: BSK_CASM3C_Thrombomodulin: BioMAP Diversity Plus: CASM3C Assay for Thrombomodulin Biomarker Activity (AID 2283051); settings: primary human coronary artery smooth muscle cells; actives raise or lower the signal;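 also: thrombomodulin protein level measured by ELISA 24 h after dosing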
[8] = read-out: Tissue Factor, F3 (gene 2152); experiment: BSK_CASM3C_TissueFactor: BioMAP Diversity Plus: CASM3C Assay for Tissue Factor Biomarker Activity (AID 2283052); settings: primary human coronary artery smooth muscle cells; actives raise or lower the signal;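 also: cell surface tissue factor protein level read by ELISA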
[9] = read-out: Interferon-gamma inducible Protein 10 (IP10), CXCL10 (gene 3627); experiment: BSK_hDFCGF_IP10: BioMAP Diversity Plus: hDFCGF Assay for Interferon-gamma inducible Protein 10 (IP10) Biomarker Activity (AID 2283053); settings: primary human foreskin fibroblasts; actives raise or lower the signal
Summary of the method: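 Cells: human dermal foreskin fibroblasts. Exposure: 24 h post-dosing. Detection: IP-10 ELISA, with values expressed against DMSO controls and fitted in both directions.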

[10] = read-out: Urokinase-type plasminogen activator receptor (uPAR), PLAUR (gene 5329); experiment: BSK_CASM3C_uPAR: BioMAP Diversity Plus: CASM3C Assay for Urokinase-type plasminogen activator receptor (uPAR) Biomarker Activity (AID 2283054); settings: primary human coronary artery smooth muscle cells; actives raise or lower the signal;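 also: cell-surface uPAR protein level quantified by ELISA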
[11] = read-out: Vascular cell adhesion molecule 1 (VCAM1), VCAM1 (gene 7412); experiment: BSK_CASM3C_VCAM1: BioMAP Diversity Plus: CASM3C Assay for Vascular cell adhesion molecule 1 (VCAM1) Biomarker Activity (AID 2283055); settings: primary human coronary artery smooth muscle cells; actives raise or lower the signal;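 also: VCAM-1 protein level quantified by ELISA on the cells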
[12] = read-out: Collagen III, COL3A1 (gene 1281); experiment: BSK_hDFCGF_CollagenIII: BioMAP Diversity Plus: hDFCGF Assay for Collagen III Biomarker Activity (AID 2283056); settings: primary human foreskin fibroblasts; actives raise or lower the signal
Summary of the method: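 Human foreskin fibroblast primary cultures sampled 24 h after dosing; Collagen III quantified by ELISA. Signal fitted bidirectionally against DMSO baseline.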

[13] = read-out: Epidermal growth factor receptor (EGFR), EGFR (gene 1956); experiment: BSK_hDFCGF_EGFR: BioMAP Diversity Plus: hDFCGF Assay for Epidermal growth factor receptor (EGFR) Biomarker Activity (AID 2283057); settings: primary human foreskin fibroblasts; actives raise or lower the signal
Summary of the method: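 Dosing human primary skin fibroblasts, then measuring surface EGFR by ELISA at 24 h, gives the endpoint; gains and losses relative to DMSO were fitted in both directions.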

[14] = read-out: Interleukin-8 (IL8), CXCL8 (gene 3576); experiment: BSK_hDFCGF_IL8: BioMAP Diversity Plus: hDFCGF Assay for Interleukin-8 (IL8) Biomarker Activity (AID 2283058); settings: primary human foreskin fibroblasts; actives raise or lower the signal
Summary of the method: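 Primary human foreskin fibroblasts (hDFCGF system) dosed with chemical; IL-8 measured by ELISA 24 hours later. Bidirectional curve fitting relative to DMSO baseline; cytotoxicity tracked in parallel cultures by SRB total protein staining.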

[15] = BSK_hDFCGF_Proliferation: Cell Proliferation Assessment in the BioMAP Diversity Plus: hDFCGF Assay (AID 2283059); settings: primary human foreskin fibroblasts;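 also: curves fitted for both rise and fall of signal versus DMSO baseline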
Summary of the method: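 Steps: dose primary human dermal fibroblasts (foreskin); […] fix in 10% TCA; stain with 0.1% SRB; read 560 nm; fit gain or loss of signal against DMSO.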

[16] = read-out: Macrophage colony-stimulating factor (MCSF), CSF1 (gene 1435); experiment: BSK_hDFCGF_MCSF: BioMAP Diversity Plus: hDFCGF Assay for Macrophage colony-stimulating factor (MCSF) Biomarker Activity (AID 2283060); settings: primary human foreskin fibroblasts; actives raise or lower the signal
Summary of the method: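 Human foreskin fibroblast primary cultures; M-CSF measured by ELISA 24 hours after chemical dosing. Bidirectional fitting relative to DMSO, with overt cytotoxicity tracked by parallel SRB total-protein staining (0.1% SRB, 10% TCA fixation, 560 nm).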

[17] = read-out: TIMP metallopeptidase inhibitor 1 (TIMP1), TIMP1 (gene 7076); experiment: BSK_hDFCGF_TIMP1: BioMAP Diversity Plus: hDFCGF Assay for TIMP metallopeptidase inhibitor 1 (TIMP1) Biomarker Activity (AID 2283062); settings: primary human foreskin fibroblasts; actives raise or lower the signal
Summary of the method: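 Human foreskin fibroblast primary cultures dosed for 24 h; secreted/surface TIMP-1 quantified by ELISA. Bidirectional curve fitting against DMSO baseline; cytotoxicity tracked in parallel cultures by SRB total-protein staining.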

[18] = read-out: Matrix Metallopeptidase 1 (MMP1), MMP1 (gene 4312); experiment: BSK_hDFCGF_MMP1: BioMAP Diversity Plus: hDFCGF Assay for Matrix Metallopeptidase 1 (MMP1) Biomarker Activity (AID 2283064); settings: primary human foreskin fibroblasts; actives raise or lower the signal
Summary of the method: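 MMP1 levels quantified by ELISA 24 h after dosing human dermal fibroblast cultures, with parallel SRB total-protein staining for overt cytotoxicity. Data fitted in both directions against DMSO baseline.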

[19] = read-out: Vascular cell adhesion molecule 1 (VCAM1), VCAM1 (gene 7412); experiment: BSK_hDFCGF_VCAM1: BioMAP Diversity Plus: hDFCGF Assay for Vascular cell adhesion molecule 1 (VCAM1) Biomarker Activity (AID 2283065); settings: primary human foreskin fibroblasts; actives raise or lower the signal;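 as to AC50: VCAM-1 protein level quantified by ELISA after 24 h chemical exposure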
Summary of the method: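 Human foreskin fibroblast primary cells dosed with chemical, VCAM-1 measured by ELISA at 24 h. Bidirectional curve fitting relative to DMSO as negative control/baseline.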

[20] = read-out: Plasminogen activator inhibitor-1 (PAI1), SERPINE1 (gene 5054); experiment: BSK_hDFCGF_PAI1: BioMAP Diversity Plus: hDFCGF Assay for Plasminogen activator inhibitor-1 (PAI1) Biomarker Activity (AID 2283066); settings: primary human foreskin fibroblasts; actives raise or lower the signal
Summary of the method: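 Fibroblasts from human foreskin were treated with test chemical. After 24 h, PAI-1 was measured by ELISA. Activity was fitted in both directions relative to DMSO.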

Measured: AC50

N#[N+]c1ccc2c(S(=O)(=O)[O-])cccc2c1O
inactive: all assays above

C#CC1(O)CC[C@H]2[C@@H]3CCC4=CCCC[C@@H]4[C@H]3CC[C@@]21C (stereo partly drawn)
active: [2] 32.1 µM | [3] 8.11 µM | [4] 20 µM | [5] 20 µM | [6] 31 µM | [7] 20 µM | [8] 20 µM | [9] 34.4 µM | [10] 20 µM | [11] 29.4 µM | [12] 34.4 µM | [13] 20 µM | [15] 15.1 µM | [16] 30 µM | [17] 33 µM | [18] 37.5 µM | [19] 37.5 µM | [20] 36.7 µM
inactive: [1] | [14]

CCCCCCCCCCCCCCCC[N+](C)(C)CC
active: [1] 2.94 µM | [2] 3.54 µM | [3] 1.61 µM | [4] 6.02 µM | [5] 2.61 µM | [6] 1.88 µM | [8] 2.19 µM | [9] 2.84 µM | [10] 3.16 µM | [11] 4.21 µM | [12] 0.447 µM | [14] 12.4 µM | [15] 0.484 µM | [16] 1.49 µM | [17] 1.89 µM | [18] 4.94 µM | [19] 1.82 µM | [20] 1.53 µM
inactive: [7] | [13]

CN1C(=O)N(C)C(O)C1O (stereo not drawn)
active: [11] 0.179 µM
inactive: [1] | [2] | [3] | [4] | [5] | [6] | [7] | [8] | [9] | [10] | [11] | [12] | [13] | [14] | [15] | [16] | [17] | [18] | [19] | [20]

O=c1c2ccccc2oc2ccccc12
active: [8] 2.7 µM
inactive: all other assays above

CO[Si](OC)(OC)c1ccccc1
inactive: all assays above

C=C[Si](OC(C)=O)(OC(C)=O)OC(C)=O
active: [1] 1.25 µM | [12] 3.16 µM | [15] 32.4 µM and 20 µM
inactive: [1] | [2] | [3] | [4] | [5] | [6] | [7] | [8] | [9] | [10] | [11] | [12] | [13] | [14] | [16] | [17] | [18] | [19] | [20]

CCCCC/C=C\C/C=C\CCCCCCCC(=O)OC
inactive: [5] | [7] | [13] | [14]
active: [1] 28.7 µM | [2] 33.7 µM | [3] 14.4 µM | [4] 31.1 µM | [6] 31.7 µM | [8] 11.4 µM | [9] 33.5 µM | [10] 28.7 µM | [11] 21.6 µM | [12] 27.8 µM | [15] 5.85 µM | [16] 26.5 µM | [17] 29.3 µM | [18] 33.4 µM | [19] 26.9 µM | [20] 28.9 µM

c1ccc(-c2ccccn2)nc1
inactive: all assays above
